Laboratory results from PubChem BioAssay (NCATS).
Several values for one entry are separate records, joined by “and”; a condition that tells them apart may be missing. Equal entries are not always repeated. Results filed as inconclusive are left out. A call without a number means that no potency is given here. Values without a mark were called inactive. Activity calls are given as the source filed them. The call rests on the fitted dose curve; in most records, active means well fitted curve in the direction sought with a large enough effect; inconclusive means small, poorly fitted or top-dose-only effect, or another doubt; inactive means no such curve, though single readings can be large; an effect the other way counts as inactive or inconclusive.

How the values were obtained:
[1] = qHTS of pediatric cancer cell lines to identify multiple opportunities for drug repurposing: Primary screen for Rh18 cells (AID 1347102); further: nearly all actives have a fitted effect of over 65% in size; further: potency means the concentration at half of the fitted maximal effect
Outline: (§1)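 Viability after 48 h compound treatment at 37C, 500-1,000 cells/well, read as ATP luminescence with CellTiter-Glo. Primary screens used 11-point (MIPE, 0.78 nM-46 µM) or 8-point (NPC, 0.59 nM-46 µM) final concentrations; follow-up screens used 11-point dilutions.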

[2] = qHTS of pediatric cancer cell lines to identify multiple opportunities for drug repurposing: Primary screen for OHS-50 cells (AID 1347103); further: nearly all actives have a fitted effect of over 40% in size; further: potency means the concentration at half of the fitted maximal effect
Outline: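 Cells (500-1,000/well) rested 5 h, then received compounds for 48 h; metabolically active cells were measured by CellTiter-Glo luminescence. Final concentrations spanned up to 46 µM (MIPE, 11-point) or 0.59 nM-46 µM (NPC, 8-point) in primary screens, 11-point in follow-ups.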

[3] = qHTS of pediatric cancer cell lines to identify multiple opportunities for drug repurposing: Primary screen for RD cells (AID 1347104); further: nearly all actives have a fitted effect of over 55% in size; further: potency means the concentration at half of the fitted maximal effect
Outline: (§2)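 Phenotypic viability qHTS, 48 h compound exposure, CellTiter-Glo luminescence read-out; multi-concentration dosing so that potency and efficacy derive directly from the primary screen's curves.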

[4] = qHTS of pediatric cancer cell lines to identify multiple opportunities for drug repurposing: Primary screen for MG 63 (6-TG R) cells (AID 1347105); further: nearly all actives have a fitted effect of over 50% in size; further: potency means the concentration at half of the fitted maximal effect
Outline: as §2

[5] = qHTS of pediatric cancer cell lines to identify multiple opportunities for drug repurposing: Primary screen for Rh41 cells (AID 1347108); further: nearly all actives have a fitted effect of over 70% in size; further: potency means the concentration at half of the fitted maximal effect
Outline: as §2

[6] = qHTS of pediatric cancer cell lines to identify multiple opportunities for drug repurposing: Confirmatory screen for NB1643 cells (AID 1347109); further: nearly all actives have a fitted effect of over 45% in size; further: potency means the concentration at half of the fitted maximal effect
Outline: as §1

[7] = qHTS of pediatric cancer cell lines to identify multiple opportunities for drug repurposing: Confirmatory screen for A673 cells (AID 1347110);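 further: cells exposed to compound for 48 h before the viability read; nearly all actives have a fitted effect of over 65% in size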; further: potency means the concentration at half of the fitted maximal effect
Outline: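 A673 cells seeded at 500-1,000 cells/well, rested 5 h, then dosed; primary MIPE 11-point (0.78 nM to 46 µM), NPC (0.59 nM to 46 µM); confirmatory 11-point. CellTiter-Glo luminescence after 48 h.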

[8] = qHTS of pediatric cancer cell lines to identify multiple opportunities for drug repurposing: Confirmatory screen for BT-12 cells (AID 1347112); further: nearly all actives have a fitted effect of over 55% in size; further: potency means the concentration at half of the fitted maximal effect
Outline: as §1

[9] = qHTS of pediatric cancer cell lines to identify multiple opportunities for drug repurposing: Primary screen for Rh30 cells (AID 1347107); further: series mostly up to about 46 µM; nearly all actives have a fitted effect of over 75% in size
Outline: as §1

[10] = qHTS of pediatric cancer cell lines to identify multiple opportunities for drug repurposing: Primary screen for control Hh wild type fibroblast cells (AID 1347106);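 further: series mostly up to about 46 µM; a drop in luminescence marks cytotoxicity and a rise apparent proliferation; nearly all actives have a fitted effect of over 55% in size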
Outline: as §1

With `CN(C)c1ccc(O)c2c1C[C@H]1C[C@H]3[C@H](N(C)C)C(=O)C(C(N)=O)=C(O)[C@@]3(O)C(=O)C1=C2O` the Potency [1] was “inactive”, the Potency [2] was “inactive” and the Potency [3] was “inactive”. For the same molecule, the Potency [4] was “inactive”, the Potency [5] was “inactive” and the Potency [6] was “inactive”. For the same molecule, the Potency [7] was “inactive” and the Potency [8] was “inactive”.
With `CC1Cc2ccccc2N1NC(=O)c1ccc(Cl)c(S(N)(=O)=O)c1` (stereo unspecified) the Potency [1] was “inactive”, the Potency [2] was “inactive” and the Potency [3] was “inactive”. For the same molecule, the Potency [4] was “inactive”, the Potency [9] was “inactive” and the Potency [5] was “inactive”.
For `CCC(C)(Oc1ccc(C2(c3ccc(OC(C)(CC)C(=O)O)cc3)CCCCC2)cc1)C(=O)O` (stereo unspecified), the Potency [1] was “inactive”, the Potency [2] was “inactive” and the Potency [3] was “inactive”. For the same molecule, the Potency [4] was “inactive”, the Potency [9] was “inactive” and the Potency [5] was “inactive”.
In the case of `O=C(O)c1cccc(-c2noc(-c3ccccc3F)n2)c1`, the Potency [1] is reported as “inactive”, the Potency [2] is reported as “inactive” and the Potency [3] is reported as “inactive”. The Potency [10] was “inactive”.
For `O=C(NC(Cc1cc(=O)[nH]c2ccccc12)C(=O)O)c1ccc(Cl)cc1` (stereo unspecified), the Potency [1] was “inactive”, the Potency [2] was “inactive” and the Potency [3] was “inactive”. The Potency [4] was “inactive” and the Potency [5] was “inactive”.
In the case of `COc1c2occc2cc2ccc(=O)oc12`, the Potency [1] is reported as “inactive”, the Potency [2] is reported as “inactive” and the Potency [3] is reported as “inactive”. The Potency [10] was “inactive”, the Potency [9] was “inactive” and the Potency [5] was “inactive”.
For `Cc1cc(O)c2c(c1)C(=O)c1cc(O)cc(O)c1C2=O`, the Potency [1] was “inactive”, the Potency [2] was “inactive” and the Potency [3] was “inactive”. The Potency [10] was “inactive”.
In the case of `Cc1cc(=O)oc2cc(O)ccc12`, the Potency [1] is reported as “inactive”, the Potency [2] is reported as “inactive” and the Potency [3] is reported as “inactive”. For the same molecule, the Potency [4] was “inactive”, the Potency [10] was “inactive” and the Potency [5] was “inactive”.
For `Oc1ccc(OCc2ccccc2)cc1`, the Potency [1] was “inactive”, the Potency [2] was “inactive” and the Potency [3] was “inactive”. For the same molecule, the Potency [4] was “inactive”, the Potency [9] was “inactive” and the Potency [5] was “inactive”.
In the case of `NC(=O)Cc1cccc(C(=O)c2ccccc2)c1N`, the Potency [1] is reported as “inactive”, the Potency [2] is reported as “inactive” and the Potency [3] is reported as “inactive”. The Potency [4] was “inactive”, the Potency [9] was “inactive” and the Potency [5] was “inactive”.
With `CCN(CC)C(=S)SSC(=S)N(CC)CC` the Potency [1] was 33.2 nM (active) and 70 nM (active) and 376 nM (active), the Potency [2] was 43.2 nM (active) and the Potency [3] was 11.8 nM (active) and 35.1 nM (active) and 150 nM (active). The Potency [4] was 37.2 nM (active), the Potency [5] was 13.2 nM (active) and 70 nM (active) and the Potency [6] was 8270 nM (active). The Potency [7] was 522 nM (active).
For `O=C(CCc1ccc(O)cc1)c1c(O)cc(O)cc1O`, the Potency [1] was “inactive”, the Potency [2] was 432 nM (active) and the Potency [3] was “inactive”. For the same molecule, the Potency [4] was “inactive”, the Potency [9] was “inactive” and the Potency [5] was “inactive”. For the same molecule, the Potency [6] was “inactive”, the Potency [7] was “inactive” and the Potency [8] was “inactive”.
In the case of `CC(=O)Nc1ccc(O)cc1`, the Potency [1] is reported as “inactive”, the Potency [2] is reported as “inactive” and the Potency [3] is reported as “inactive”. The Potency [4] was “inactive”, the Potency [9] was “inactive” and the Potency [5] was “inactive”.
For `O=c1c(O)c(-c2ccc(O)cc2O)oc2cc(O)cc(O)c12`, the Potency [1] was “inactive”, the Potency [2] was “inactive” and the Potency [3] was “inactive”. For the same molecule, the Potency [10] was “inactive” and the Potency [9] was “inactive”.
With `O=C(OC1C[C@H]2CC[C@@H](C1)[N+]21CCCC1)C(O)(c1ccccc1)c1ccccc1` (stereo partly specified) the Potency [1] was “inactive”, the Potency [2] was “inactive” and the Potency [3] was “inactive”. The Potency [4] was “inactive” and the Potency [5] was “inactive”.
In the case of `CCN(CC)CCOc1ccc(Nc2ncc3cc(-c4c(Cl)cccc4Cl)c(=O)n(C)c3n2)cc1`, the Potency [1] is reported as 372 nM (active), the Potency [2] is reported as 122 nM (active) and the Potency [3] is reported as 743 nM (active). For the same molecule, the Potency [4] was 187 nM (active), the Potency [5] was 1.87 µM (active) and the Potency [6] was 9270 nM (active). For the same molecule, the Potency [7] was 185 nM (active) and the Potency [8] was 11700 nM (active).
For `c1ccc2[nH]c(-c3cscn3)nc2c1`, the Potency [1] was “inactive”, the Potency [2] was “inactive” and the Potency [3] was “inactive”. The Potency [10] was “inactive”, the Potency [9] was “inactive” and the Potency [5] was “inactive”.
For `COCCCOc1ccnc(CS(=O)c2nc3ccccc3[nH]2)c1C` (stereo unspecified), the Potency [1] was “inactive”, the Potency [2] was “inactive” and the Potency [3] was “inactive”. The Potency [4] was “inactive”, the Potency [9] was “inactive” and the Potency [5] was “inactive”.
With `C[C@]12CCC(=O)C=C1CC[C@@H]1[C@H]2[C@@H](O)C[C@@]2(C)[C@H]1CC[C@]2(O)C(=O)CO` the Potency [1] was “inactive”, the Potency [2] was “inactive” and the Potency [3] was “inactive”. The Potency [4] was “inactive”, the Potency [5] was “inactive” and the Potency [6] was “inactive”. The Potency [7] was “inactive” and the Potency [8] was “inactive”.
For `Nc1ccn([C@@H]2O[C@H](CO)[C@@H](O)C2O)c(=O)n1` (stereo partly specified), the Potency [1] was “inactive”, the Potency [2] was “inactive” and the Potency [3] was “inactive”. The Potency [4] was “inactive”, the Potency [9] was “inactive” and the Potency [5] was “inactive”. For the same molecule, the Potency [6] was “inactive”, the Potency [7] was 16500 nM (active) and the Potency [8] was “inactive”.
With `CC(C)[C@H](N)C(=O)OCCOCn1cnc2c(=O)[nH]c(N)nc21` the Potency [1] was “inactive”, the Potency [2] was “inactive” and the Potency [3] was “inactive”. The Potency [4] was “inactive”, the Potency [9] was “inactive” and the Potency [5] was “inactive”.
With `COC(=O)N[C@H](C(=O)N[C@@H](Cc1ccccc1)[C@@H](O)CN(Cc1ccc(-c2ccccn2)cc1)NC(=O)[C@@H](NC(=O)OC)C(C)(C)C)C(C)(C)C` the Potency [1] was “inactive”, the Potency [2] was “inactive” and the Potency [3] was “inactive”. The Potency [10] was “inactive”, the Potency [9] was “inactive” and the Potency [5] was “inactive”.
With `COc1ccc2cc([C@H](C)C(=O)O)ccc2c1` the Potency [1] was “inactive”, the Potency [2] was “inactive” and the Potency [3] was “inactive”. The Potency [10] was “inactive”, the Potency [9] was “inactive” and the Potency [5] was “inactive”.
With `S=c1nc[nH]c2nc[nH]c12` the Potency [1] was “inactive”, the Potency [2] was 2.19 µM (active) and 3.06 µM (active) and the Potency [3] was “inactive”. For the same molecule, the Potency [4] was “inactive” and the Potency [5] was “inactive”.
For `C=CCc1cc(OC)c(O)c(C(=O)NCCO)c1`, the Potency [1] was “inactive”, the Potency [2] was “inactive” and the Potency [3] was “inactive”. The Potency [10] was “inactive”, the Potency [9] was “inactive” and the Potency [5] was “inactive”.
With `CCOC(=O)C1=C(O)C(=O)N(Cc2ccccc2)C1` the Potency [1] was “inactive”, the Potency [2] was “inactive” and the Potency [3] was “inactive”. For the same molecule, the Potency [4] was “inactive”, the Potency [10] was “inactive” and the Potency [5] was “inactive”.
With `CCCCN(CCCC)CCC(O)c1cc2c(Cl)cc(Cl)cc2c2cc(C(F)(F)F)ccc12` (stereo unspecified) the Potency [1] was “inactive”, the Potency [2] was 30600 nM (active) and the Potency [3] was “inactive”. For the same molecule, the Potency [10] was “inactive” and the Potency [5] was “inactive”.
